The nature of assay [1]: NCI Yeast Anticancer Drug Screen. Data for the rad50 strain (AID 155).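 Further: 0% = growth of vehicle-only cultures of the same strain.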 To be noted: S. cerevisiae rad50 strain growth inhibition; at 50.0 µM; active compounds read high. The method in brief: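 Relative growth inhibition (compound vs vehicle) was measured in yeast with a defined repair-gene alteration.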
The nature of assay [2]: NCI Yeast Anticancer Drug Screen. Data for the mec2-1 strain (AID 157). As to conditions: S. cerevisiae mec2-1 strain, at 50.0 µM, active compounds read high. The method in brief: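 Cells of the genetically defined mec2-1 yeast strain are incubated with test compound. Inhibition of growth is calculated against vehicle-treated controls.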
A short description of assay [3]: NCI Yeast Anticancer Drug Screen. Data for the sgs1 mgt1 strain (AID 161).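 Further: 0% = growth of cultures given vehicle only.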 To be noted: S. cerevisiae sgs1 mgt1 strain, at 50.0 µM, active compounds read high. Put shortly:
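Mutant yeast exposed to compound; growth scored against vehicle-only wells.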

A short description of assay [4]: NCI Yeast Anticancer Drug Screen. Data for the cln2 rad14 strain (AID 165).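 Further: 0% = growth equal to vehicle treated cultures.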 As to conditions: S. cerevisiae cln2 rad14 strain, at 50.0 µM, active compounds read high. Put shortly:
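The screen exposed genetically defined yeast (cln2 rad14) to test compounds and scored growth inhibition relative to vehicle-treated controls.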

A short description of assay [5]: NCI Yeast Anticancer Drug Screen. Data for the bub3 strain (AID 167). To be noted: S. cerevisiae bub3 mutant strain, at 50.0 µM, active compounds read high. Put shortly: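 Screening used yeast with an engineered genetic alteration affecting cell cycle control. Compound-exposed cultures were compared with vehicle cultures, and reduced growth was taken as inhibition.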
A short description of assay [6]: NCI Yeast Anticancer Drug Screen. Data for the mlh1 rad18 strain (AID 175). To be noted: S. cerevisiae mlh1 rad18 strain growth inhibition; at 50.0 µM; active compounds read high. Put shortly: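 Compound-treated yeast growth, normalised to vehicle controls. Strain bears defined DNA repair mutations.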

The panel holds about 79,000 compounds, 15% with a hit somewhere; the sample as a whole holds those more often. Unmarked numbers belong to inactive results. Activity calls are given as the source filed them. No stated cut-off is given here; in the data, active means growth inhibition above about 70%; inactive means the rest.

`Cc1ccccc1OCC1COCN(C(C)(C)CO)CO1` (stereo not given): the growth inhibition is -11.1% in assay [1]; -4.5% in assay [2]; -5.5% in assay [3]; 7.9% in assay [4]; -13.9% in assay [5]; 16.8% in assay [6].
For the compound `Cc1nc(/C=C2\C(=O)C=Cc3ccccc32)c(O)o1`, the growth inhibition is 7.85% in assay [1]; -6.3% in assay [2]; 8.35% in assay [3]; -63% in assay [4]; 16% in assay [5]; 0.3% in assay [6].
On to `CCCC(=O)c1ccc(=O)n(C)c1`, for which the growth inhibition in assay [1] was 18.2%; in assay [2], 9.8%; in assay [3] it was -4.4%; in assay [4], -2.1%; in assay [5], 14.4%; in assay [6], 17.9%.
`CCCCCCCCCCCCCCCCCCNC(=O)c1c(Br)c(Br)cc(Br)c1C(=O)O`: the growth inhibition in assay [1] was -1.45%; in assay [2], 8.55%; in assay [3], 13.2%; in assay [4], -8.35%; in assay [5] it was -3.7%; in assay [6] it was 6.75%.
For `Cc1cc(=O)[nH]c2cc(NN)ccc12`, the growth inhibition was 10.2% in assay [1]; -3.85% in assay [2]; 4.85% in assay [3]; -4.35% in assay [4]; -0.45% in assay [5]; 8.55% in assay [6].
As to `Cc1c(N)nc(C(CC(N)=O)NCC(N)C(N)=O)nc1C(=O)NC(C(=O)NC(C)C(O)C(C)C(=O)NC(C(=O)NCCc1nc(-c2nc(C(=O)NCCC[S+](C)CC(N)=O)cs2)cs1)C(C)O)C(OC1OC(CO)C(O)C(O)C1OC1OC(CO)C(O)C(OC(N)=O)C1O)c1cnc[nH]1` (stereo not given), the growth inhibition is 63.9% in assay [1]; 58.9% in assay [2]; 71.7% (active) in assay [3]; 56.9% in assay [4]; 80% (active) in assay [5]; 75.7% (active) in assay [6].
Turning to `NC1=NC(=O)C2(CCCCC2)S1`, the growth inhibition is -9.6% in assay [1]; -4.8% in assay [2]; -21.2% in assay [3]; -47.6% in assay [4]; -8% in assay [5]; -24.6% in assay [6].
For `CCOC(=O)/C(O)=C/c1nc2ccccc2nc1C`, the growth inhibition was 18.8% in assay [1]; 5.65% in assay [2]; 8.9% in assay [3]; -6% in assay [4]; -17.3% in assay [5]; 14.7% in assay [6].
Turning to `O=C(CCCSCCCC(=O)NN=C1CCSCC1)NN=C1CCSCC1`, the growth inhibition was -0.9% in assay [1]; -4.3% in assay [2]; 10.8% in assay [3]; 21.2% in assay [4]; -7.85% in assay [5]; -7.65% in assay [6].
Take `CC(C)CCCC(C)C1CCC2C3CC([N+](=O)[O-])=C4CC(O[N+](=O)[O-])CCC4(C)C3CCC12C` (stereo not given): the growth inhibition in assay [1] was 50.4%; in assay [2], 20.1%; in assay [3] it was 37.1%; in assay [4], 23.6%; in assay [5] it was 1.95%; in assay [6] it was 20.2%.
On to `CCCCCCC(C)C(=O)Nc1ccccc1` (stereo not given), for which the growth inhibition in assay [1] is 16.7%; in assay [2], -11.8%; in assay [3], 10.7%; in assay [4], 2.75%; in assay [5], -2.95%; in assay [6], -17.1%.
On to `O=c1[nH]cc(F)c(=S)[nH]1`, for which the growth inhibition in assay [1] is -9.85%; in assay [2] it was -16.5%; in assay [3], -5.9%; in assay [4], -16.4%; in assay [5] it was 6.2%; in assay [6], -23.9%.
Regarding `CN(C)CCN1N=Nc2cccc3cccc1c23`, the growth inhibition in assay [1] was 43.3%; in assay [2], 18.2%; in assay [3] it was 10.9%; in assay [4], 19.2%; in assay [5], 30.6%; in assay [6] it was 39.4%.
`CC(=O)OCC1OC=CC(OC(C)=O)C1OC(C)=O` (stereo not given): the growth inhibition in assay [1] was -23.1%; in assay [2] it was -18.8%; in assay [3] it was -8.55%; in assay [4], -5.85%; in assay [5], -25.8%; in assay [6], -7.5%.
As for `CN(/N=C\c1ccc([N+](=O)[O-])cc1)C(=O)c1ccccc1`, the growth inhibition is -6.85% in assay [1]; -4.15% in assay [2]; 14.6% in assay [3]; -33.6% in assay [4]; 19.4% in assay [5]; -7.35% in assay [6].
On to `OC1(c2ccccc2)C(c2ccccc2)=C(c2ccccc2)C(c2ccc(CCCCCCCCc3ccc(C4=C(c5ccccc5)C(O)(c5ccccc5)C(c5ccccc5)=C4c4ccccc4)cc3)cc2)=C1c1ccccc1` (stereo not given), for which the growth inhibition was -20.4% in assay [1]; -3.95% in assay [2]; -7.5% in assay [3]; -28.1% in assay [4]; -23.6% in assay [5]; -9.15% in assay [6].
For the compound `COC(=O)C(Cc1nc2ccccc2[nH]c1=O)C(=O)C(=O)Nc1ccc([N+](=O)[O-])cc1[N+](=O)[O-]` (stereo not given), the growth inhibition is 7.25% in assay [1]; 22.7% in assay [2]; 4.45% in assay [3]; 0.2% in assay [4]; 18.1% in assay [5]; 13.1% in assay [6].
Take `COC(=O)c1cc(-c2ccc(OC)cc2)[nH]c(=O)c1C#N`: the growth inhibition in assay [1] was 20.2%; in assay [2], 21.1%; in assay [3] it was 31.2%; in assay [4] it was 20.4%; in assay [5], 26.1%; in assay [6], 27.9%.
As to `Cc1cc(NS(=O)(=O)c2ccc(N=[N+]([O-])c3ccc(S(=O)(=O)Nc4cc(C)on4)cc3)cc2)no1`, the growth inhibition was 10.8% in assay [1]; -30.1% in assay [2]; -6% in assay [3]; 4.7% in assay [4]; -13.2% in assay [5]; -19.6% in assay [6].
For `Cc1ccc(C(=O)NC2CCCCC2)cc1N=NN(C)C`, the growth inhibition in assay [1] was 31.4%; in assay [2], -7.55%; in assay [3], 18.7%; in assay [4], 19.1%; in assay [5], 9.45%; in assay [6] it was -11.4%.

(Values after PubChem BioAssay (NCI).)
